Results as given in the supplement of paper PMC13380429.
Unmarked numbers belong to inactive results.

Test system: Vero E6 infected with SARS-CoV-2
Assay: inhibition of SARS-CoV-2 cytopathic effect; higher = more antiviral protection, active = above 15
Details: 48 h

| SMILES | inhibition of SARS-CoV-2 cytopathic effect (1 nM) [%] | inhibition of SARS-CoV-2 cytopathic effect (8.33 nM) [%] | inhibition of SARS-CoV-2 cytopathic effect (100 nM) [%] | inhibition of SARS-CoV-2 cytopathic effect (833.33 nM) | inhibition of SARS-CoV-2 cytopathic effect (10000 nM) [%] |
| --- | --- | --- | --- | --- | --- |
| COc1ccccc1OCCNCC(O)COc1cccc2[nH]c3ccccc3c12 (stereo not given) [carvedilol] | 2.73 | 3.88 | 0.32 | -1.02% | -1.85 |
| CCOC(=O)C1=C(C)NC(c2ccccc2)=C(C(=O)OCc2ccc([N+](=O)[O-])cc2)[C@@H]1C#Cc1ccccc1 | 2.05 | -1.34 | 0.42 | 1.51% | 3.9 |
| COc1ccc2c(c1)/C(=C/c1cnc[nH]1)C(=O)N2 | 0.21 | -1.7 | -1.87 | 4.89% | 6.28 |
| CC(OC(=O)OC1CCCCC1)OC(=O)C1=C(CSc2nnnn2CCN(C)C)CS[C@@H]2[C@H](NC(=O)Cc3csc(N)n3)C(=O)N12 (stereo not given in full) [cefotiam-cilexetil] | -0.8 | 0.27 | 0.74 | 0.5% | -0.94 |
| O=C(Nc1ccccc1)Nc1ccc(-c2ccc(C(=O)[C@@H]3CCC[C@@H]3C(=O)O)cc2)cc1 | -1.33 | 1.31 | 3.77 | 1.06% | -1.53 |
| CC[C@H](NC(=O)c1c(O)c(-c2ccccc2)nc2ccccc12)c1ccccc1 [talnetant] | -0.24 | 0.6 | -1.02 | -1.22% | 2.11 |
| CC(C)c1cccc2c(-c3ccccc3)cc(-c3ccc(-c4ccc(C(=O)O)cc4)[nH]3)nc12 | 5.04 | 4.89 | 3.09 | 5.27% | 3.56 |
| CC(C)(C)NCC(O)COc1cccc2[nH]c(C#N)cc12 (stereo not given) [cyanopindolol] | 1.56 | 1.94 | 0.47 | -2.7% | -1.96 |
| Nc1nc(OCC2CCCCC2)c2nc[nH]c2n1 | 1.06 | 0.95 | -3.55 | 1.35% | -1.27 |
| C[C@H](CCC(=O)O)[C@H]1CC[C@H]2[C@@H]3[C@@H](O)C[C@@H]4C[C@H](O)CC[C@]4(C)[C@H]3CC[C@]12C [ursodiol] | 0.455 | 1.77 | 3.56 | 1.38% | 0.145 |
| CC1(C)OC2(C)C(O)CC1CC2O (stereo not given) [epomediol] | 7.71 | 1.77 | 4.4 | 1.92% | 3.17 |
| CN1CCN(Cc2ccc(-c3cnc4[nH]cc(-c5ccc6[nH]ccc6c5)c4c3)cc2)CC1 | 1.32 | 1.21 | 3.09 | 21.6% (active) | -14.8 |
| COC(=O)CCc1ccc(OCC(O)CNC(C)C)cc1 (stereo not given) [esmolol] | 0.17 | 0.64 | -0.39 | 0.07% | -0.39 |
| [N-]=[N+]=CC(=O)CC[C@H](N)C(=O)O [6-diazo-5-oxo-L-norleucine] | 0.69 | 0.78 | 0.86 | 0.6% | -0.69 |
| CC(C)NCC(O)COc1cccc2[nH]ccc12 (stereo not given) [pindolol] | -3.04 | 0.875 | 0.95 | -0.725% | -1.61 |
| CNC(=O)Oc1cccc2ccccc12 [carbaril] | -0.49 | -0.59 | 0.05 | 1.22% | -0.51 |
| CNC(=O)c1ccc(Nc2ncc(C(F)(F)F)c(NCc3nccnc3N(C)S(C)(=O)=O)n2)cc1 [defactinib] | -2.21 | -4.25 | -0.22 | -2.59% | -4.28 |
| Cc1ccc(NC2=NCCN2)c(Cl)c1 [tolonidine] | 1.65 | 0.34 | 0.64 | -0.01% | 0.42 |
| Cc1coc2c1C(=O)C(=O)c1c-2ccc2c1CCCC2(C)C [tanshinone-IIA] | -0.65 | 2.92 | 0.8 | -7.33% | -6.78 |
